Assay results: PubChem BioAssay AID1259312 (Keith Lab, Institute of Cancer Science, University of …, 2017)
Where “and” joins values, the source holds several entries; their conditions need not be identical. Identical values can stand only once. Hit rate of the full screen: of about 4,500 compounds, about 200 (4.4%) were called active.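 The calls were made as follows: active = cell survival measured by absorbance rises more than 2.5-fold over infected cells without compound; inactive = the rest.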 Shown is part of a subset that was picked to be rich in actives. The source holds several records for some structures; these can differ, active in one and inactive in another.

test: survival after telomere uncapping, modulators, primary screen, cell-based (AID 1259312); conditions: HCT116 + Ad-hTR-mut, MTT, 5 d; at 10 µM, stronger effect = higher value;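 also: virus expresses mutant telomerase RNA that uncaps telomeres and kills cells; compound added 2 days after infection so exposure lasts 3 days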

Row | SMILES | fold change
1 | NC(CC(=O)O)C(=O)O (stereo not given) | 1.14 (inactive)
2 | N#Cc1c(N)nc2c(c1-c1cccc(Br)c1)CCCCCC2 | -1.03 (inactive)
3 | CC(=O)OC1CCC2(C)C(=CCC3C2CCC2(C)C3CC3OC32[C@H](C)OC(C)=O)C1 (stereo not given in full) | 4.11 (active)
4 | c1ccc2c(c1)c1ccccc1c1nc3c4ccccc4c4ccccc4c3nc21 | 4.67 (active)
5 | Brc1ccc(C(Br)C(Br)c2ccccc2Br)cc1 (stereo not given) | -2.96 (inactive)
6 | CCCOc1ccc(N/C(N)=N/c2nc(C)cc(C)n2)cc1 | -3.48 (inactive)
7 | Cn1c2c(c(=O)[nH]c1=O)C(c1ccccc1)C1=C(N2)c2ccccc2C1=O (stereo not given) | -6.31 (inactive)
8 | O=C(O)Cn1cc([N+](=O)[O-])cn1 | 2.02 (inactive)
9 | O=C(O)C1CCCN1S(=O)(=O)c1cc(Cl)ccc1Cl (stereo not given) | -1.09 (inactive)
10 | c1ccc(-c2ccc3ccccc3n2)nc1 | -1.13 (inactive)
11 | O=C(Nc1nc2c(s1)CCCC2)C1CC(=O)N(c2ccc(F)cc2)C1 (stereo not given) | -2.42 (inactive)
12 | O=C1CC(c2cc3c(cc2Br)OCO3)c2ccc3ccccc3c2N1 (stereo not given) | 1.01 (inactive)
13 | Oc1ccc2c(c1)c1c3n2CCNC3CCC1 (stereo not given) | -1.09 (inactive)
14 | O=c1[nH]c(/C=C/c2ccc(Br)cc2)c([N+](=O)[O-])c(=O)[nH]1 | 3.45 (active)
15 | N#CCN(CC#N)C(=O)c1ccco1 | -1.86 (inactive)
16 | Cc1nc(N=C(N)N)nc2ccccc12 | 3.38 (active)
17 | Clc1ccc(-c2nnc(SCc3ccccc3)o2)c(Cl)c1 | 2.08 (inactive)
18 | CN1N=C(C(=O)O)CCC1=O | 2.58 (active)
19 | CCOC(=O)c1c(NC(=O)c2ccco2)sc(C(=O)N2CCCC2)c1C | -2.09 (inactive)
20 | CCOC(=O)c1c(NC(=O)CCl)sc2c1CCN(C(=O)OCC)C2 | -1.2 (inactive)
21 | C/C(Cn1nnc2ccccc21)=N\NC(=O)c1c[nH]c2ccccc12 | -2.58 (inactive)
22 | Cc1ccc(-c2nnnn2C(C#N)=P(c2ccccc2)(c2ccccc2)c2ccccc2)cc1 | 2.78 (active)
23 | COc1ccc(C(O)c2nccn2C)cc1OC (stereo not given) | -1.55 (inactive)
24 | COc1ccnc2cc(Cl)ccc12 | 1.06 (inactive)
25 | Cc1[nH]nc2c1C1(C(=O)Nc3ccccc31)C(C#N)=C(N)O2 (stereo not given) | 5.1 (active)

Row | SMILES | fold change
26 | OC[C@@H]1OC(O)[C@@H](O)[C@H](O)[C@H]1O[C@H]1O[C@H](CO)[C@@H](O)[C@H](O)[C@H]1O (stereo not given in full) | 3.84 (active)
27 | Oc1ccc(Br)cc1/C=N/c1nccs1 | inactive
28 | CC12CCC(=O)C=C1CCC1C2CCC2(C)C1CC[C@@]21OCOC12COCO2 (stereo not given in full) | 3.17 (active)
29 | CC1=NN(c2ccccc2)C(=O)/C1=C\c1cn(-c2ccccc2)nc1C12CC3CC(CC(C3)C1)C2 | -2.06 (inactive)
30 | Nc1nc(=S)n(-c2ccccc2)[nH]1 | -2.51 (inactive)
31 | O=[N+]([O-])c1cccnc1NCCc1cccs1 | -2.56 (inactive)
32 | c1ccc2cc3[nH]c(CN4CCOCC4)nc3cc2c1 | 1.25 (inactive)
33 | CN1CC(C(=O)Nc2ccc3c4c(cccc24)CC3)CC1=O (stereo not given) | 1.08 (inactive)
34 | O=C(Cc1cccs1)NC1CCCC1 | -3.03 (inactive)
35 | Cn1c(Cc2ccccc2)n[nH]c1=S | -1.19 (inactive)
36 | CC(=O)Nc1ccc2nc(SCC(=O)Nc3nccs3)sc2c1 | -1.04 (inactive)
37 | O=[N+]([O-])c1cccc(S(=O)(=O)Nc2ccc(I)cc2)c1 | 1.39 (inactive)
38 | CC(C)c1ccc(C2[C@H]3CN(C)CC=C3C(C#N)=C(N)C2(C#N)C#N)cc1 (stereo not given in full) | 2.14 (inactive)
39 | CC1CCCN(S(=O)(=O)c2ccc(Br)cc2)C1 (stereo not given) | 1.44 (inactive)
40 | O=S(=O)(c1ccc(Cl)cc1)N1CCOC1C(Cl)(Cl)Cl (stereo not given) | -2.17 (inactive)
41 | CCc1nnc(NS(=O)(=O)c2ccc(N)cc2)s1 | 3.88 (active)
42 | O=S(=O)(NCc1cccnc1)c1cc(Cl)ccc1Cl | 3.37 (active)
43 | CN(C)c1ccc(NC(=O)c2sc(=S)[nH]c2N)cc1 | -1.46 (inactive)
44 | O=S(=O)(c1ccc(Oc2ccc(Br)cc2)cc1)N1CCOCC1 | -1.23 (inactive)
45 | CC(=O)OCC1OC(n2ccc(=O)[nH]c2=O)C(OC(C)=O)C1OC(C)=O (stereo not given) | -1.3 (inactive)
46 | N=C(N)SCc1csc(N)n1 | 1.98 (inactive)
47 | COCCNS(=O)(=O)c1cc(Cl)ccc1Cl | 2.95 (active)
48 | O=C(C1=C(O)C(=O)N(CCN2CCOCC2)C1c1ccco1)c1ccco1 (stereo not given) | -1.73 (inactive)
49 | CN(C)CCCNc1ccc([N+](=O)[O-])cc1Cl | 3.8 (active)
50 | COc1ccc(-c2coc3ccc(OC4OC(COC(C)=O)C(OC(C)=O)C(OC(C)=O)C4OC(C)=O)c(OC(C)=O)c3c2=O)cc1 (stereo not given) | -1.42 (inactive)

Row | SMILES | fold change
51 | Cc1cccn2c(=O)c(C=O)c(Nc3cccc(Cl)c3)nc12 | -1.44 (inactive)
52 | Clc1nc2nonc2nc1Nc1ccc(Br)cc1 | -1.13 (inactive)
53 | O=S(=O)(NCC1CCCO1)c1ccccc1 (stereo not given) | -1.72 (inactive)
54 | Oc1ccc2ccccc2c1Sc1c(O)ccc2ccccc12 | -2.97 (inactive)
55 | COc1cc2c(cc1OC)C(C(=O)O)CC(=O)N2 (stereo not given) | -1.06 (inactive)
56 | CN(CCCN1c2ccccc2CCc2ccccc21)c1nc(-c2ccc(F)cc2)cs1 | -1.32 (inactive)
57 | O=C(O)CCCc1c[nH]c2ccccc12 | 3.42 (active) and -1.18 (inactive)
58 | N#Cc1c(N)nc2c(c1-c1cccc(Br)c1)CCCCC2 | -1.02 (inactive)
59 | Cc1cc2ccc(=O)oc2cc1OC[C@@H](O)C(C)(C)O | -1.35 (inactive)
60 | O=C1NC(=S)N/C1=C\c1cc(Br)cc(Br)c1O | -1.6 (inactive)
61 | O=C(NCCN1CCOCC1)C(=O)NCCN1CCOCC1 | 1.02 (inactive)
62 | OC[C@H]1O[C@@H](O[C@@H]2[C@@H](CO)O[C@](O)(CO)[C@H]2O)[C@H](O)[C@@H](O)[C@H]1O | 1.55 (inactive)
63 | COc1ccc(-c2nc(-c3cccnc3)no2)cc1 | -1.74 (inactive)
64 | Nc1cccc(S(=O)(=O)N2CCCC2)c1 | -1.08 (inactive)
65 | CN1C2CC(OC(=O)C(CO)c3ccccc3)CC1C1OC12 (stereo not given) | 2.65 (active)
66 | CC(=O)[C@H]1CC[C@H]2[C@@H]3CCC4=CC(=O)CC[C@]4(C)[C@H]3CC[C@]12C | 1.4 (inactive)
67 | Cc1[nH]c2ccccc2c1C(=O)C(=O)NC(C)(C)C | -1.22 (inactive)
68 | O=c1[nH]cnc2nn(-c3ccccc3)nc12 | inactive
69 | S=c1[nH]nc(Cn2cnc3ccccc32)n1-c1ccccc1 | 1.13 (inactive)
70 | S=C(Nc1ccccc1)N1CCOCC1 | 3.11 (active)
71 | C=CCn1c(COc2ccccc2)n[nH]c1=S | 1.52 (inactive)
72 | CN1CC=C2C(C#N)=C(N)C(C#N)(C#N)C(c3ccc(F)cc3)[C@H]2C1 (stereo not given in full) | -37.3 (inactive)
73 | CS(=O)(=O)NCCNC(=O)c1nonc1N | -1.3 (inactive)
74 | CN1CCC2(CC1)C(C#N)=C(N)Oc1n[nH]c(-c3ccccc3)c12 | 3.65 (active)
75 | CCOC1(C)OC2CCC(CC)OC2O1 (stereo not given) | 1.54 (inactive)

Row | SMILES | fold change
76 | O=C1Nc2ccccc2/C1=N\N1C(=O)C2C=CC=CC2C1=O (stereo not given) | inactive
77 | CC(C)(C)c1ccc(C(N2CCCCC2)P(=O)(c2ccccc2)N2CCCCC2)cc1 (stereo not given) | -1.12 (inactive)
78 | N#CC1=C(N)C(C#N)(C#N)C(c2ccc(Cl)cc2Cl)C2CCCC=C12 (stereo not given) | -4.43 (inactive)
79 | NC1CCCc2c1[nH]c1ccc(Br)cc21 (stereo not given) | -11 (inactive)
80 | Nc1c(Cl)cc(-c2nc3ccccc3o2)cc1Cl | 1.24 (inactive)
81 | O=[N+]([O-])c1ccc(N2CCOCC2)c(S(=O)(=O)N2CCOCC2)c1 | -1.09 (inactive)
82 | Nn1c(-c2cccs2)nc2ccccc2c1=O | -1.03 (inactive)
83 | O=C1c2cccc(Cl)c2C(=O)c2cccc(Cl)c21 | -1.08 (inactive)
84 | OC1CCC2Cc3ccccc3N=C12 (stereo not given) | -1.24 (inactive)
85 | O=C(CCl)N1CCc2ccccc21 | 3.82 (active)
86 | COc1cc(CSC(=N)N)c([N+](=O)[O-])cc1OC | -1.68 (inactive)
87 | O=S(=O)(Nc1ccncc1)c1ccc(Cl)cc1 | -1.23 (inactive)
88 | CCN(CC)CCNc1ccc(Cl)cc1[N+](=O)[O-] | 3.03 (active)
89 | O=[N+]([O-])c1ccc(Cl)cc1N1CCOCC1 | 1.51 (inactive)
90 | COCc1[nH]nc2c1C1(CCN(C)CC1)C(C#N)=C(N)O2 | -1.21 (inactive)
91 | C=CCn1c(-c2ccc(Cl)cc2Cl)n[nH]c1=S | 1.34 (inactive)
92 | N#CC1=C(N)OC2=C(C(=O)CCC2)C12C(=O)Nc1cc(Br)ccc12 (stereo not given) | 1.66 (inactive)
93 | Cc1[nH][nH]c(=O)c1C(c1ccncc1)C(C#N)C#N (stereo not given) | 3.56 (active)
94 | Cc1nccn1CCC1CCNCC1 | 3.27 (active)
95 | O=C(O)Cn1c(O)c(/C=C2/C=c3ccccc3=NC2=O)sc1=S | inactive
96 | O=S(=O)(c1ccccc1)N1CCN(Cc2ccc3c(c2)OCO3)CC1 | -4.81 (inactive)
97 | CCCCC(CC)C(=O)N(CC#N)CC#N (stereo not given) | -1.13 (inactive)
98 | C=CCN(CC=C)C(=O)C1c2ccccc2Oc2ccccc21 | -1.36 (inactive)
99 | CCOC(=O)Cc1csc(N)n1 | 1.75 (inactive)
100 | CC(C)CCCC(C)C1CCC2C3CC=C4CC(O)CCC4(C)C3CCC12C (stereo not given) | 1.54 (inactive)
